24 molecules from PubChem BioAssay (Tox21) can be followed below.

Each structure is given as a SMILES string. Unmarked numbers belong to inactive results. Inconclusive results are not listed. Activity calls are given as the source filed them. Unless noted, calls follow the shape of the dose curve; as a rule, active = well fitted curve in the direction sought with a large enough effect in the repeat runs; inconclusive = weak or mixed curves; inactive = no such curve, though single readings can be large; an effect the other way counts as inactive or inconclusive.

The nature of test [1]: qHTS assay for small molecule agonists of the p53 signaling pathway (AID 651631; calls by dose curve; also: nearly all actives have a fitted effect of over 15% in size). Summed up:
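HCT-116 cells carrying a beta-lactamase reporter under p53 response elements were dosed with compound for 16 h at 37 °C. LiveBLAzer B/G FRET substrate was then added for 2 h at room temperature, and fluorescence intensity was read to detect pathway agonism.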

Test [2] is described as follows: qHTS assay for small molecules that induce genotoxicity in human embryonic kidney cells expressing luciferase-tagged ATAD5 (AID 651632). Also: nearly all actives have a fitted effect of over 15% in size. Summed up:
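Genotoxicity read-out via ATAD5-luciferase: HEK293T cells, 16 hr compound incubation at 37C, Amplite detection.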
In general terms: In qHTS, concentration-response curves come from the screen itself.

The nature of test [3]: qHTS assay for small molecule agonists of the p53 signaling pathway - cell viability (AID 651633; calls by dose curve;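 also: p53RE-bla HCT reporter cells with a stable beta-lactamase p53 reporter; series mostly up to about 83 µM; nearly all actives have a fitted effect of over 30% in size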). The method in brief:
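Viability counter-read: CellTiter-Glo luminescence (30 min, room temperature) in the same p53RE-bla plates. These plates had been exposed to compounds for 16 h at 37 C.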

A short description of test [4]: qHTS assay for small molecules that induce genotoxicity in human embryonic kidney cells expressing luciferase-tagged ATAD5 - cell viability (AID 651634; calls by dose curve; also: nearly all actives have a fitted effect of over 25% in size; also: potency is read from the fitted curve at half-maximal effect). Summed up:
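Live-cell protease activity (CellTiter-Fluor, fluorescence) indicates viability. HEK293T cells with luciferase-tagged ATAD5; 15.5 hr compound treatment at 37C.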

Test [5] is described as follows: qHTS assay for small molecule disruptors of the mitochondrial membrane potential - cell viability (AID 720634; calls by dose curve;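 also: human HepG2 liver cancer cells; series mostly up to about 83 µM; nearly all actives have a fitted effect of over 20% in size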). Summed up: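 Human hepatoma HepG2 cells were treated for 1 hr with test chemicals, then given m-MPI dye and CellTiter-Glo. Cell viability reflects luminescence proportional to cellular ATP.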
Test [6] in a line: qHTS assay for small molecule disruptors of the mitochondrial membrane potential (AID 720635). Also: potency is read from the fitted curve at half-maximal effect. Summed up:
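Mitochondrial membrane potential tracked with Mito-MPS dye, red aggregates (ex 540/em 590 nm) against green monomers (ex 490/em 535 nm). Compound treatment 1 hr at 37C, dye 30 min in HepG2.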

The nature of test [7]: qHTS assay to test for compound auto fluorescence at 590 nm (red) in HepG2 cells (AID 720674). The method in brief: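 1 hr compound incubation on HepG2 cells, 37 C, 5% CO2; plate read ex 540 nm / em 590 nm; intensities reported as Rose Bengal sodium equivalents.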
The nature of test [8]: qHTS assay to test for compound auto fluorescence at 535 nm (green) in HepG2 cells (AID 720675).
A short description of test [9]: qHTS assay to test for compound auto fluorescence at 460 nm (blue) in HEK293 cells (AID 720678). The method in brief: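 After cell attachment (4-5 hr, 37C), compounds were pinned onto HEK293 monolayers in 10% dialyzed FBS medium. The blue channel (405/460 nm) was read following overnight culture. Equivalency was calculated against triamterene.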
A short description of test [10]: qHTS assay to test for compound auto fluorescence at 590 nm (red) in HEK293 cells (AID 720679). The method in brief: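 Plates of HEK293 cells (10% dialyzed FBS) are treated with 23 nL compound or DMSO vehicle after a 4-5 hr attachment period, incubated overnight at 37C, and read for red fluorescence at 540/590nm.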

Regarding `FC(F)(F)C(F)(F)C(F)(F)C(F)(F)CCI`, the Potency result in [1], in test [2], in [3], in test [4], in [6] and in [9] was “inactive” each time. The molecule was classed as inactive in [5], in test [7], in test [8] and in [10].

For `CCCC(=O)OC(=O)CCC`, the Potency entry in test [1], in test [2], in test [3], in [4], in test [6] and in [9] was “inactive” each time. The outcome in test [5], in test [7], in test [8] and in test [10] was inactive.

As to `CC1CCCC(=O)C1=O` (centres undefined), the Potency result in test [1], in test [2], in test [3], in test [4], in [6] and in test [9] was “inactive” each time. Moreover, the result in [5], in test [7], in test [8] and in test [10] was inactive.

Turning to `CC(=O)N[C@@H](Cc1ccc(O)cc1)C(=O)O`, the Potency entry in test [1], in test [2], in [3], in test [4], in test [6] and in test [9] was “inactive” throughout. For the same molecule, the molecule was called inactive in [5], in test [7], in [8] and in [10].

Take `Cc1c[nH]c2ccccc12`: the Potency result in test [1], in test [2], in [3], in test [4], in [6] and in test [9] was “inactive” throughout. Besides, the outcome in [5], in test [7], in test [8] and in [10] was inactive.

In the case of `COc1cc(NS(=O)(=O)c2ccc(N)cc2)nc(C)n1`, the Potency result in [1], in [2], in [3], in test [4], in [6] and in test [9] was “inactive” each time. The molecule was called inactive in [5], in [7], in test [8] and in test [10].

As for `CC(=O)NCCO`, the Potency result in [1], in test [2], in test [3], in test [4], in [6] and in test [9] was “inactive” throughout. For the same molecule, the molecule was classed as inactive in test [5], in [7], in test [8] and in test [10].

As for `CC(=O)OCCC1CCCCC1`, the Potency result in test [1], in test [2], in test [3], in test [4], in test [6] and in test [9] was “inactive” each time. In addition, the call in [5], in test [7], in test [8] and in test [10] was inactive.

Take `CC12CC3CC(C)(C1)CC(N)(C3)C2`: the Potency result in test [1], in test [2], in test [3], in test [4], in [6] and in [9] was “inactive” each time. Further, the molecule was called inactive in test [5], in test [7], in [8] and in test [10].

As to `CC1=C2[C@@H]([C@H](C)CC[C@H]2/C=C(\C)C(=O)O)[C@H](O)C1`, the Potency entry in test [1], in test [2], in test [3], in test [4], in [6] and in [9] was “inactive” each time. Besides, the molecule was classed as inactive in [5], in test [7], in test [8] and in test [10].

Consider `COc1ccc(C(=O)NCc2ccc(OCCN(C)C)cc2)cc1OC`, for which the Potency entry in test [1], in [2], in [3], in test [4], in test [6] and in test [9] was “inactive” in each case. Besides, the result in test [5], in test [7], in [8] and in test [10] was inactive.

For `c1ccc2sc(SSc3nc4ccccc4s3)nc2c1`, the Potency result in test [1], in test [2], in test [3], in [4], in [6] and in test [9] was “inactive” each time. In addition, the result in test [5], in [7], in test [8] and in [10] was inactive.

With `O=C1c2ccccc2C(=O)c2c(O)ccc(O)c21`, the Potency result in test [1], in test [2], in [3] and in test [9] was “inactive” in each case. Besides, the Potency in test [4] is 54.5 µM (active); in test [6], 3.06 µM (active). Moreover, the outcome in test [5], in test [7], in test [8] and in [10] was inactive.

As to `C=CC(=O)O`, the Potency entry in test [1], in test [2], in [3], in test [4] and in test [9] was “inactive” in each case. Further, the molecule was called inactive in [5], in [7], in test [8] and in [10].

Turning to `CNCc1ccc(NC(=O)c2c[nH]c3c2C(=O)CCC3)cc1`, the Potency entry in [1], in [2], in test [3], in test [4] and in [9] was “inactive” each time. The molecule was called inactive in test [5], in test [7], in test [8] and in test [10].

In the case of `COc1ccc(C)cc1`, the Potency entry in [1], in test [2], in [3], in test [4] and in [9] was “inactive” throughout. Also, the call in test [5], in [7], in test [8] and in test [10] was inactive.

Turning to `CC(C)c1ccc(C#N)cc1`, the Potency entry in test [1], in [2], in test [3], in test [4], in test [6] and in [9] was “inactive” in each case. In addition, the call in test [5], in test [8] and in [10] was inactive.

With `COc1ccc(C2C(=O)c3ccccc3C2=O)cc1`, the Potency entry in [1], in [2], in test [3], in test [4] and in test [9] was “inactive” each time. Also, the outcome in test [5], in test [7], in test [8] and in test [10] was inactive.

In the case of `CCc1ccc(C)cc1`, the Potency result in test [1], in test [2], in [3], in [4] and in test [9] was “inactive” each time. Besides, the result in test [5], in [7], in test [8] and in [10] was inactive.

Regarding `CC(=O)OCC(=O)[C@@]1(OC(C)=O)[C@@H](C)C[C@H]2[C@@H]3C[C@H](F)C4=CC(=O)C=C[C@]4(C)[C@@]3(F)[C@@H](O)C[C@@]21C`, the Potency result in test [1], in [2], in test [3], in test [4] and in test [9] was “inactive” throughout. Further, the outcome in [5], in [7], in test [8] and in test [10] was inactive.

For `NC(=O)CCCCC(N)=O`, the Potency result in test [1], in test [2], in [3], in test [4] and in test [9] was “inactive” in each case. In addition, the outcome in test [5], in test [7], in test [8] and in [10] was inactive.

As to `COC(CC(C)CCCC(C)(C)O)OC` (centres undefined), the Potency entry in test [1], in test [2], in test [3], in [4] and in [9] was “inactive” in each case. The outcome in test [5], in test [7], in test [8] and in test [10] was inactive.

Regarding `CC(=O)Oc1cccc(O)c1`, the Potency entry in test [1], in test [2], in test [3], in test [4] and in test [9] was “inactive” each time. For the same molecule, the result in [5], in test [7], in test [8] and in test [10] was inactive.

On to `CCSC(=O)N(CC)CC`, for which the Potency result in test [1], in test [2], in [3], in test [4] and in test [9] was “inactive” in each case. The molecule was called inactive in [5], in [7], in test [8] and in test [10].
